Compound activity as filed in PubChem BioAssay.
In the library only some 1.3% were active in any assay of this set; here they are far more common.
rTrxR1 inhibitor = qHTS Assay for Inhibitors of Mammalian Selenoprotein Thioredoxin Reductase 1 (TrxR1): qHTS; Potency, µM (doses to about 114 µM), usual class: inhibitors; AID 588453, 2011; recombinant rTrxR1, NADPH fluorescence consumption, selenite substrate; 1% of 390,000 active; Thioredoxin reductase 1, cytoplasmic (Rattus norvegicus), O89049; note: nearly all actives have a fitted effect of over 65% in size
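Rat TrxR1 (90 nM in the dispensed reagent) was pre-reduced with 400 uM NADPH for 5 min at room temperature, then incubated with compound for 15 min. After 400 uM selenite was added, NADPH fluorescence (Ex 340/Em 450 nm) was followed for 8 min.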
Giardia kill = Small Molecules that selectively kill Giardia lamblia: qHTS; Giardia lamblia trophozoite viability; activity change, % at 7.66 µM, hits read low; 0.15% of 340,000 active; AID 540267, 2011; in the data active = activity change below about -80%; inconclusive = between about -30% and that limit;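 note: parasites exposed to compound for two days anaerobically before the ATP read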
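Luminescence from cellular ATP indicates surviving trophozoites (100 cells/well) following 48 hrs anaerobic compound treatment at 37 deg C; signal develops 15-30 min at room temperature.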
GCN5L2 inh-1 = qHTS Assay for Inhibitors of GCN5L2. AID 504327, 2011. Potency, µM (doses to about 58.9 µM), usual class: inhibitors. 0.21% of 390,000 active. Histone acetyltransferase KAT2A (Homo sapiens), Q92830. GCN5L2 HAT assay, ThioGlo1 CoA-SH fluorescence
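Enzyme at 20nM final was mixed with library compounds for 15 min at room temperature. Peptide H3(1-25) at 75uM, acetyl-CoA at 70uM and ThioGlo1 at 50uM were then added. Plates were read immediately and after 20 min (Ex340nm/Em540nm).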
Pin1 inh = qHTS Assay to Find Inhibitors of Pin1. 0.009% of 390,000 active. Pin1 FP peptide displacement, HiFluor488, 10 min. Potency, µM (highest dose often 115 µM), usual class: inhibitors. AID 504891, 2011; active = well fitted inhibition curve with a large enough effect in the polarisation, with a control signal flat, not every such curve was filed as active; inconclusive = small, poorly fitted or top-dose-only effect, or effect the other way, or a change in a side signal; inactive = no such curve, though single readings can be large or run the other way; the % refers to the polarisation
Target sequence (Q13526 whole entry, looked up): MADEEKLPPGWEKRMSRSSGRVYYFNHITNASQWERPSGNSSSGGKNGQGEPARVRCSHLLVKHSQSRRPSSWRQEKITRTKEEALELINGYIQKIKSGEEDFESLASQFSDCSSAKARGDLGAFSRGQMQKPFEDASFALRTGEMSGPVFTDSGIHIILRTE
TrxR1 substrate = qHTS Assay for Substrates of Mammalian Selenoprotein Thioredoxin Reductase 1 (TrxR1): qHTS | purified TrxR1 substrate turnover, NADPH consumption readout | AID 588456, 2011 | Potency, µM (doses to about 114 µM) | Thioredoxin reductase 1, cytoplasmic (Rattus norvegicus), O89049 | 0.01% of 390,000 active; note: nearly all actives have a fitted effect of over 50% in size
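Rat TrxR1, dispensed at 90 nM, was prereduced with 400 uM NADPH (final) for 5 min at ~22 deg C, then incubated with compound 15 min before 400 uM selenite. A first-read NADPH fluorescence drop versus no-compound background flagged substrates.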
GALK inhibitor = qHTS Assay for Inhibitors of Human Galactokinase (GALK); Purified GALK, Kinase-Glo residual ATP luminescence; P51570; AID 1868, 2009; 0.007% of 270,000 active; Potency, µM (highest dose often 57.5 µM), most hits filed as inhibitors
Target sequence (P51570 whole entry, looked up): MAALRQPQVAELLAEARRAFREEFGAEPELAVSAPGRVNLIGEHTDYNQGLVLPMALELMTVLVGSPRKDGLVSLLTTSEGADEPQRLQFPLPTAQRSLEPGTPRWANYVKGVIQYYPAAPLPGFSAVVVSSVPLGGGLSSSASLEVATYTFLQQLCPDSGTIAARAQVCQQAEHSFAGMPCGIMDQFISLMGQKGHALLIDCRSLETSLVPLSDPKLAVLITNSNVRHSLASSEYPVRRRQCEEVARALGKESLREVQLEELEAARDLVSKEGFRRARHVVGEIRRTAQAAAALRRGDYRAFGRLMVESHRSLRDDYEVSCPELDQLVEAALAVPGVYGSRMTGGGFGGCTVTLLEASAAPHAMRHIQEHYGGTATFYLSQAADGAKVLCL
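ATP-depletion format; final 35 uM ATP, 100 uM D-galactose, 5 nM enzyme; pH 8.0 HEPES/Mg2+ buffer; 60 min RT; luminescence read 10 min after detection reagent.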
GCN5L2 inh-2 = qHTS Assay for Inhibitors of GCN5L2: Hit confirmation | Potency, µM, actives largely listed as inhibitors | shares compounds with GCN5L2 inh-1 | 70% of 140 active | GCN5L2 HAT, ThioGlo1 CoA fluorescence, 20 min
Large screens that a line does not name were inactive (follow-up assays come after a bar, where shown); ! = not active in a repeat. Unless noted, calls come from the whole dose curve; as a rule, active = well fitted curve in the direction sought with a large enough effect; inconclusive = small, poorly fitted or top-dose-only effect, or another doubt; inactive = no such curve, though single readings can be large; an effect the other way counts as inactive or inconclusive.

C[N+](C)(C)CC(=O)O	rTrxR1 inhibitor 26.7µM! (no result: GALK inhibitor)
CN1C2CC(OC(=O)[C@H](CO)c3ccccc3)CC1C1OC12 (some centres undefined)	none (no result: Giardia kill, Pin1 inh, GALK inhibitor)
CC[C@@]1(O)C(=O)OCc2c1cc1n(c2=O)-c2cc3ccccc3nc2C1	GCN5L2 inh-1 28.2µM (no result: rTrxR1 inhibitor, Giardia kill, Pin1 inh, TrxR1 substrate, GALK inhibitor)
Oc1cccc[c]1[Hg][Cl]	GCN5L2 inh-1 0.0891µM (no result: rTrxR1 inhibitor, Giardia kill, Pin1 inh, TrxR1 substrate, GALK inhibitor)
COC(=O)[C@@H]1[C@@H](C(=O)OC)C2(c3ccccc3-c3ccccc32)N(c2ccc(Cl)cc2)N1C#N	rTrxR1 inhibitor 11.2µM, Pin1 inh inconclusive
CCOC(=O)C1=C(C)c2ccccc2OC1(C(=O)OCC)c1ccccc1 (centres undefined)	rTrxR1 inhibitor 44.7µM, Pin1 inh inconclusive (no result: GALK inhibitor)
CN1C(=O)NC(=O)/C(=C\c2ccc([N+](=O)[O-])o2)C1=O	rTrxR1 inhibitor 15.8µM, Giardia kill inconclusive, Pin1 inh inconclusive
CCCN(CCC)CCc1ccc(O)c(O)c1	none (no result: Giardia kill, Pin1 inh, GALK inhibitor)
N#CC(C#N)=Cc1ccc(O)c(O)c1	rTrxR1 inhibitor 16.8µM (no result: GALK inhibitor)
N#CN=C1SCCN1Cc1ccc(Cl)nc1	none (no result: rTrxR1 inhibitor, Giardia kill, Pin1 inh, TrxR1 substrate, GALK inhibitor)
C[N+](C)(C)CC(=O)[O-]	none (no result: rTrxR1 inhibitor, Giardia kill, Pin1 inh, TrxR1 substrate, GALK inhibitor)
Cc1c(C)c2ccc(OCC(=O)N3CCC(C(=O)O)(c4ccccc4)CC3)cc2oc1=O	none (no result: GALK inhibitor)
O=C1NC(=O)N(CCC2=CCCCC2)C(=O)/C1=C/c1cccs1	rTrxR1 inhibitor 7.94µM
CC(=O)OC1C(=O)[C@]2(C)C(O)CC3OC[C@]3(OC(C)=O)C2[C@@H](OC(=O)c2ccccc2)[C@]2(O)CC(O)C(C)=C1C2(C)C (some centres undefined)	none (no result: rTrxR1 inhibitor, Giardia kill, Pin1 inh, TrxR1 substrate, GALK inhibitor)
CN1CCc2cc3c(cc2[C@@H]1O)OCO3	GCN5L2 inh-1 7.94µM (no result: rTrxR1 inhibitor, Giardia kill, Pin1 inh, TrxR1 substrate, GALK inhibitor)
O=C(Nc1ccc(Oc2ccc(Cl)cc2)c(Cl)c1)c1cc(I)cc(I)c1O	GCN5L2 inh-1 25.1µM, Pin1 inh inconclusive (no result: GALK inhibitor)
Cn1cccc1/C=C1/C(=O)NC(=S)N(Cc2ccc(F)cc2)C1=O	rTrxR1 inhibitor 44.7µM (no result: Pin1 inh)
O=C1NC(=O)N(CCC2=CCCCC2)C(=O)/C1=C/c1ccc(O)cc1	rTrxR1 inhibitor inconclusive
COc1ccc(-c2cc(=NCC(=O)O)c3ccccc3o2)cc1	rTrxR1 inhibitor inconclusive, GCN5L2 inh-1 inconclusive | GCN5L2 inh-2 32.4
CN1C(=O)NC(=O)/C(=C/c2ccc([N+](=O)[O-])o2)C1=O	rTrxR1 inhibitor inconclusive, Pin1 inh inconclusive
CCCCCCCC/C=C\CCCCCCCC(=O)OC[C@@H](COP(O)(O)=S)OC	GCN5L2 inh-1 5.01µM (no result: rTrxR1 inhibitor, Giardia kill, Pin1 inh, TrxR1 substrate, GALK inhibitor)
CCOC(=O)c1ccccc1C(=O)OCC	Pin1 inh inconclusive (no result: GALK inhibitor)
OCCCc1ccc(O)c(O)c1	rTrxR1 inhibitor 79.4µM
CCCCC/C=C\C/C=C\CCCCCCCC(=O)NCCO	none (no result: rTrxR1 inhibitor, Giardia kill, Pin1 inh, TrxR1 substrate, GALK inhibitor)
O=C(COc1ccc2ccc(=O)oc2c1)N1CCC(C(=O)O)(c2ccccc2)CC1	GCN5L2 inh-1 25.1µM (no result: GALK inhibitor)
COC(=O)c1cc(Oc2ccc(Cl)cc2Cl)ccc1[N+](=O)[O-]	none (no result: rTrxR1 inhibitor, Giardia kill, Pin1 inh, TrxR1 substrate, GALK inhibitor)
